In PubChem BioAssay:
Values without a mark were called inactive.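 The calls were made as follows, unless noted: active = cell viability at or below a set limit in both duplicate runs, the limit being the all-compound median minus 4 SD (cut at about 23% in these data, passing the limit was not always enough); inconclusive = no clear call, values can overlap the other calls; inactive = the rest.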 Records with an inconclusive call do not appear.

Test: viability gain of MRP-1-high H69AR cells under doxorubicin, pilot screen, MRP-1 activator project, CellTiter-Glo, duplicate (AID 807;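 active = viability increase at or above a cutoff of the median across tested compounds plus 3 SD, cut at about 8.5% in these data, passing the limit was not always enough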;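 also: compound pretreatment 18-22 h then 72 h combined with doxorubicin; 0% = doxorubicin alone and 100% = vehicle without doxorubicin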)
Conditions: H69AR viability with doxorubicin, CellTiter-Glo luminescence; at 10 µM; stronger effect = higher value
For `O=S(=O)(Cc1ccccc1)N1CCn2c(nc3ccccc32)C1`, the viability increase was -0.75%. `Cc1noc(C(=O)NCc2ccco2)c1Cl` gave a viability increase of -3.01%. With `Cc1cc(=O)[nH]c(SCc2cc(Cl)ccc2OC(F)F)n1` the viability increase was -1.54%. `COc1cccc(C2CC(c3ccccc3OC)n3nc(N)nc3N2)c1` (stereo not drawn) showed a viability increase of -1.09%. Work on `O=C1c2ccccc2C(=O)N1CCc1nc2ccccc2c(=O)n1Cc1ccco1` yielded a viability increase of -3.47%. `CCN(CC(=O)NCc1ccc(F)cc1)C(=O)C1CCN(C(=O)Nc2ccccc2)CC1` gave a viability increase of -0.13%. For `COCCn1c(SCCN2CCOCC2)nc2c1c(=O)[nH]c(=O)n2C`, the viability increase was 0.95%. `Cc1ccc(C(=O)NCCn2cc(SCC(=O)Nc3cc(C)on3)c3ccccc32)cc1` gave a viability increase of 1.75%. For `COC(=O)C1CCCN1C(C(=O)NC1CCCCC1)c1ccc(Cl)cc1` (stereo not drawn), the viability increase was 1.72%. Compound `CC(=O)c1ccc(OCCCC(=O)NCC(c2ccco2)N(C)C)cc1` (stereo not drawn) has a viability increase of -4.73%. Work on `CCOc1ccc(NC2c3ccccc3C(=O)N2c2ccc(Cl)cn2)cc1` (stereo not drawn) yielded a viability increase of -1.1%. `O=C(c1ccco1)N1CCN=C1SCc1cccc(Cl)c1` showed a viability increase of 1.56%. `Cc1nn(C(=O)CN2C(=O)c3ccccc3C2=O)c(C)c1Br` showed a viability increase of -1.05%. `CCOC(=O)CNc1c(N2CCN(c3ccccn3)CC2)c(=O)c1=O` gave a viability increase of -1.12%. `CCOC(=O)c1[nH]c(=O)[nH]c1CSc1nc(C)cc(C)n1` gave a viability increase of -3.65%. `Cc1ccc(NC(=O)CSc2nnc(Cc3cccn3C)n2-c2ccc(F)cc2)c(C)c1` showed a viability increase of -3.99%. In the case of `COc1ccc(NC(=O)c2ccc3c(c2)n(C)c(=O)n3C)cc1`, the viability increase is reported as -5.39%. Work on `O=C(O)COc1ccc2c(c1)OCCO2` yielded a viability increase of 0.55%. In the case of `O=C(Nc1cccc(Br)c1)c1cc2ccccc2o1`, the viability increase is reported as -5%. Compound `CC1(C)Cc2ccccc2-c2nc(NCCO)n(-c3ccccc3)c(=O)c21` has a viability increase of -2.92%. Compound `C=C(C)CSc1nc2c(cc1C#N)CCC2` has a viability increase of 1.11%. Work on `CCC1Oc2nc(SC)nnc2-c2ccccc2N1C(=O)c1ccccc1` (stereo not drawn) yielded a viability increase of -5.16%. With `COC(=O)c1ccccc1NC(=O)CS(=O)(=O)Cc1nc(-c2ccc(C)cc2)oc1C` the viability increase was -2.52%. `O=C1CC(c2ccccc2)C(C(=O)Nc2ccccc2F)N1` (stereo not drawn) gave a viability increase of -0.74%. `O=C(CCSCCc1ccccn1)Nc1nccs1` gave a viability increase of -0.56%. In the case of `CCN(CCNS(=O)(=O)c1ccc2c(c1)oc(=O)n2C)c1ccccc1`, the viability increase is reported as -1.13%. `O=C(CN(Cc1ccccc1)S(=O)(=O)c1ccccc1)NC1CC1` gave a viability increase of -1.25%. `O=C(Nc1cccc(F)c1)c1ccc(S(=O)(=O)N2CCCC2)cc1` showed a viability increase of 1.26%. With `N#Cc1cccc(NC(=O)CC2CCCCC2)c1` the viability increase was -0.95%. For `O=S(=O)(NC1c2cccc3cccc(c23)C1N1CCNCC1)c1ccccc1` (stereo not drawn), the viability increase was -5.27%. `CC(C)N(Cc1nc(-c2ccccc2)no1)C(=O)Cc1ccccc1` showed a viability increase of -2.2%. For `COc1cc(NC(=O)c2cc(-c3cccc(O)c3)on2)cc(OC)c1OC`, the viability increase was -6.05%. `Cc1cccc(NC(=O)CC2SC(=NC3CCCCC3)NC2=O)c1` (stereo not drawn) gave a viability increase of 0.92%. `CCSc1nnc(Cn2c(=O)sc3ccccc32)n1-c1ccc(OC)cc1` showed a viability increase of -1.8%. In the case of `Cn1c(=O)oc2cc(S(=O)(=O)N3CCC(N4CCCCC4)CC3)ccc21`, the viability increase is reported as -1.67%. Work on `CN(C(=O)c1cnc2n(c1=O)CCS2)C1CCCCC1` yielded a viability increase of -0.01%. In the case of `COc1cc(OC)c(C2CC(=O)N3CN(C)CSC3=C2C#N)cc1OC` (stereo not drawn), the viability increase is reported as -2.96%. Compound `CCn1nnc(NC(=O)c2ccc(C(C)(C)C)cc2)n1` has a viability increase of -0.53%. For `Cc1cc2nsnc2c(S(=O)(=O)NCC(=O)O)c1C`, the viability increase was 1.73%.

Test: growth suppression of beta-catenin knockout HCT116, pilot screen, human colon tumor cells (AID 823);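 also: 0% = wells killed by 20 µM Hyamine and 100% = untreated DMSO cell wells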
Conditions: CellTiter-Glo, 60 h, at 10 µM, stronger effect = lower value
In the case of `O=S(=O)(Cc1ccccc1)N1CCn2c(nc3ccccc32)C1`, the viability is reported as 103%. In the case of `Cc1noc(C(=O)NCc2ccco2)c1Cl`, the viability is reported as 102%. Work on `Cc1cc(=O)[nH]c(SCc2cc(Cl)ccc2OC(F)F)n1` yielded a viability of 98.2%. `COc1cccc(C2CC(c3ccccc3OC)n3nc(N)nc3N2)c1` (stereo not drawn) showed a viability of 98.1%. For `O=C1c2ccccc2C(=O)N1CCc1nc2ccccc2c(=O)n1Cc1ccco1`, the viability was 89.7%. Compound `CCN(CC(=O)NCc1ccc(F)cc1)C(=O)C1CCN(C(=O)Nc2ccccc2)CC1` has a viability of 96.2%. `COCCn1c(SCCN2CCOCC2)nc2c1c(=O)[nH]c(=O)n2C` gave a viability of 104%. In the case of `Cc1ccc(C(=O)NCCn2cc(SCC(=O)Nc3cc(C)on3)c3ccccc32)cc1`, the viability is reported as 87.4%. In the case of `COC(=O)C1CCCN1C(C(=O)NC1CCCCC1)c1ccc(Cl)cc1` (stereo not drawn), the viability is reported as 82.7%. With `CC(=O)c1ccc(OCCCC(=O)NCC(c2ccco2)N(C)C)cc1` (stereo not drawn) the viability was 68.9%. For `CCOc1ccc(NC2c3ccccc3C(=O)N2c2ccc(Cl)cn2)cc1` (stereo not drawn), the viability was 94.2%. Compound `O=C(c1ccco1)N1CCN=C1SCc1cccc(Cl)c1` has a viability of 87.3%. Work on `Cc1nn(C(=O)CN2C(=O)c3ccccc3C2=O)c(C)c1Br` yielded a viability of 101%. In the case of `CCOC(=O)CNc1c(N2CCN(c3ccccn3)CC2)c(=O)c1=O`, the viability is reported as 110%. In the case of `CCOC(=O)c1[nH]c(=O)[nH]c1CSc1nc(C)cc(C)n1`, the viability is reported as 102%. Work on `Cc1ccc(NC(=O)CSc2nnc(Cc3cccn3C)n2-c2ccc(F)cc2)c(C)c1` yielded a viability of 93.2%. Work on `COc1ccc(NC(=O)c2ccc3c(c2)n(C)c(=O)n3C)cc1` yielded a viability of 55.7%. Work on `O=C(O)COc1ccc2c(c1)OCCO2` yielded a viability of 99.2%. With `O=C(Nc1cccc(Br)c1)c1cc2ccccc2o1` the viability was 65.5%. `CC1(C)Cc2ccccc2-c2nc(NCCO)n(-c3ccccc3)c(=O)c21` showed a viability of 84.8%. Work on `C=C(C)CSc1nc2c(cc1C#N)CCC2` yielded a viability of 99.4%. `CCC1Oc2nc(SC)nnc2-c2ccccc2N1C(=O)c1ccccc1` (stereo not drawn) showed a viability of 70.6%. `COC(=O)c1ccccc1NC(=O)CS(=O)(=O)Cc1nc(-c2ccc(C)cc2)oc1C` gave a viability of 93.5%. With `O=C1CC(c2ccccc2)C(C(=O)Nc2ccccc2F)N1` (stereo not drawn) the viability was 104%. With `O=C(CCSCCc1ccccn1)Nc1nccs1` the viability was 102%. Compound `CCN(CCNS(=O)(=O)c1ccc2c(c1)oc(=O)n2C)c1ccccc1` has a viability of 108%. For `O=C(CN(Cc1ccccc1)S(=O)(=O)c1ccccc1)NC1CC1`, the viability was 102%. Compound `O=C(Nc1cccc(F)c1)c1ccc(S(=O)(=O)N2CCCC2)cc1` has a viability of 101%. `N#Cc1cccc(NC(=O)CC2CCCCC2)c1` gave a viability of 95%. `O=S(=O)(NC1c2cccc3cccc(c23)C1N1CCNCC1)c1ccccc1` (stereo not drawn) showed a viability of 68%. In the case of `CC(C)N(Cc1nc(-c2ccccc2)no1)C(=O)Cc1ccccc1`, the viability is reported as 87.1%. In the case of `COc1cc(NC(=O)c2cc(-c3cccc(O)c3)on2)cc(OC)c1OC`, the viability is reported as 89.8%. Compound `Cc1cccc(NC(=O)CC2SC(=NC3CCCCC3)NC2=O)c1` (stereo not drawn) has a viability of 99.2%. Work on `CCSc1nnc(Cn2c(=O)sc3ccccc32)n1-c1ccc(OC)cc1` yielded a viability of 92.1%. For `Cn1c(=O)oc2cc(S(=O)(=O)N3CCC(N4CCCCC4)CC3)ccc21`, the viability was 98.7%. In the case of `CN(C(=O)c1cnc2n(c1=O)CCS2)C1CCCCC1`, the viability is reported as 105%. `COc1cc(OC)c(C2CC(=O)N3CN(C)CSC3=C2C#N)cc1OC` (stereo not drawn) gave a viability of 99.3%. Work on `CCn1nnc(NC(=O)c2ccc(C(C)(C)C)cc2)n1` yielded a viability of 90.2%. Compound `Cc1cc2nsnc2c(S(=O)(=O)NCC(=O)O)c1C` has a viability of 100%.
